SMARCA2 act: SMARCA2 function activation, primary screen | MG213 cells, MMTV-luciferase reporter, dexamethasone, overnight | 1% of 370,000 active | activation, % at 9.1 µM; in the data active means activation above about 7.8%;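 further: 0% = vehicle wells and 100% = reference activator wells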
KLK7 zymogen act: proKLK7 (human) activation, primary screen; P49862; purified proKLK7, EDANS-DABCYL substrate fluorescence; 100% is mature enzyme control, 0% vehicle; 0.9% of 370,000 active; AID 652039; activation, % at 7 µM;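 active means activation above the mean of all tested compounds plus 3 SD, computed per campaign excluding outliers beyond control limits, cut at about 13% in these data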
FXN GAA850 act: increases GAA850 frataxin promoter reporter activity | HEK293 lucGAA850 FXN promoter luciferase reporter, 24 h; percent of 10 µM SAHA response | activation, % at 6 µM | 0.56% of 360,000 active | AID 540364;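 active means activation above the average of all compounds screened plus 3 SD, cutoff fixed separately per campaign, cut at about 7.5% in these data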;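 further: 0% = DMSO wells and 100% = 10 µM SAHA wells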
FAS TE block: blocks the thioesterase domain of human fatty acid synthase; P49327; recombinant FAS-TE, OMFH fluorogenic substrate, fluorescence endpoint; inhibition, % at 15 µM; 0.67% of 360,000 active; AID 602261;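 active means compounds whose normalised, plate-corrected inhibition of enzyme fluorescence in the single-dose primary screen is 50% or more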;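 further: 0% = DMSO with enzyme and 100% = substrate without enzyme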
SMARCA2 act conf: confirmation of SMARCA2 (BRM) function activators. AID 652260. shares compounds with SMARCA2 act. activation, % at 9.1 µM. 30% of 3,500 active. MG213 cells, MMTV-luciferase with dexamethasone, luminescence, overnight; MG213 cells expressing E1A, Rb sequestered; DMSO wells 0%, reference activator 100%;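 active means activation above its plate's cutoff, the mean activation of tested wells plus 3 SD, cut at about 7.9% in these data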
VP16 Luc act: counter-screen for SMARCA2 activators: GAL4-VP16 luciferase reporter activation | shares compounds with SMARCA2 act | HEK293 GAL4-VP16 pG5luc reporter, luciferase luminescence; scaled: DMSO wells 0%, SAHA wells 100% | activation, % at 9.1 µM | 41% of 3,500 active | AID 686939;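 active means activation above the solvent-only control well mean plus 3 SD, averaged across control plates, cut at about 5.2% in these data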
* hit, by the source's call; nt = no result given. Sampled rows, rich in hits. Any-hit rate of the full collection: about 2.9%.

SMILES | SMARCA2 act | KLK7 zymogen act | FXN GAA850 act | FAS TE block | SMARCA2 act conf | VP16 Luc act
CCN1CCN(c2ccc(NC(=O)c3ccccc3F)cc2Cl)CC1 | 5.4 | 0.4 | 5.5 | -3.3 | nt | nt
CC(C)c1c(C(=O)Nc2ccccc2)c(-c2ccccc2)c(-c2ccc(F)cc2)n1CC[C@@H](O)C[C@@H](O)CC(=O)O | 17.5* | 0.4 | -1.6 | 0.5 | 12.8* | -0.6
O=c1oc(-c2ccc(Br)o2)nc2ccccc12 | 13.6* | 0.2 | 0.5 | 43.3 | 7.3 | 2.8
CCC(CC)c1nnc(NC(=O)c2ccc3c(c2)OCO3)s1 | 10.0* | -0.8 | 4.4 | -1.4 | 3.1 | 6.6*
CCC(C)c1ccc(OCCN2CCCC2)cc1 (centres undefined) | 9.2* | 0.5 | 0.2 | -11.4 | 2.7 | 1.1
Cc1cc(NC(=O)CCC(=O)N(Cc2ccco2)C2(C(=O)NC3CCCC3)CCCCC2C)no1 (centres undefined) | 3.8 | -0.3 | 0.5 | -3.1 | nt | nt
Cc1cccc(C(=O)Nc2ccc3c(c2)ncn3C)c1 | 11.6* | 0.3 | 6.0 | -4.6 | 8.3* | 18.7*
Cc1ccc(-c2nc3ncccc3o2)cc1N | 7.3 | 0.3 | 5.3 | -5.1 | nt | nt
Cc1ccc(-n2c(C)cc(C=C(C#N)C#N)c2C)cc1 | 11.9* | -0.2 | 1.6 | 24.3 | 0.8 | 2.2
Cc1ccc(NCc2nnc(SCC(=O)Nc3ncc(C)s3)n2Cc2ccco2)c(C)c1 | -0.7 | -0.3 | 0.1 | -4.9 | nt | nt
Cc1ccc(-c2nnc(N(C)C(=O)c3cccnc3)s2)cn1 | 5.8 | 2.9 | 0.4 | -11.4 | nt | nt
CN1CCCC1(C)C(=O)Nc1ccc(-n2cccc2)cc1 (centres undefined) | 8.2* | -0.5 | 6.0 | -4.3 | 4.4 | 3.5
O=C(NC1CCCCC1)c1ccc(-c2ccccc2[N+](=O)[O-])o1 | 10.7* | -0.6 | 7.1 | 17.9 | 8.7* | 12.3*
Cn1cccc1/C=C1\SC(=Nc2ccc(O)cc2)NC1=O | 2.9 | 0.4 | 2.6 | -5.3 | nt | nt
CCCCNc1ncnc2c1cnn2-c1ccc(Cl)cc1 | 10.5* | 0.4 | -0.5 | 11.5 | 4.7 | 9.8*
COc1ccc(NC(=O)Cc2ccsc2)c(OC)c1 | 1.2 | -0.8 | 0.5 | -5.9 | nt | nt
CCN(CC)C(=O)CN(C#N)c1nc(OC)nc(N(C)C)n1 | 8.9* | -0.8 | 0.1 | -6.5 | 0.4 | 0.2
C=CCc1c(C)nc(SC)nc1Nc1ccc(C(C)=O)cc1 | 5.2 | 1.3 | 4.0 | 3.6 | nt | nt
COC(=O)c1ccc(COc2ccccc2/C=C(\C#N)C(=O)Nc2ccc(C)cc2)cc1 | 8.2* | 0.3 | 7.0 | 7.8 | -2.6 | 14.4*
Oc1ccc(CCNc2c3ccccc3nc3ccccc23)cc1O | 8.4* | 2.2 | -2.1 | -6.2 | 24.7* | 2.1
CC(C)C[C@@H](CSc1ccc(Br)cc1)N1CCN(C)CCC1=O | 8.2* | -0.4 | 4.5 | 4.0 | 9.0* | 9.2*
Cc1nn(CC(=O)Nc2ccc3c(c2)OCCO3)c(C)c1[N+](=O)[O-] | 0.0 | -0.3 | -1.4 | -5.6 | nt | nt
Cn1ncc([N+](=O)[O-])c1C(=O)Nc1ccc(Cl)cc1 | -3.9 | -0.3 | 0.2 | -2.0 | nt | nt
CC(C)(C)OC(=O)N1CCC(CNC(=O)c2ccccc2)CC1 | 8.8* | -0.2 | -0.1 | -4.5 | -0.8 | 1.5
CC(CCc1ccccc1)NC(=O)C(Cc1ccccc1)NS(=O)(=O)c1cccs1 (centres undefined) | -4.8 | 0.5 | -1.2 | 0.0 | nt | nt
SMILES | SMARCA2 act | KLK7 zymogen act | FXN GAA850 act | FAS TE block | SMARCA2 act conf | VP16 Luc act
Cc1oc2cc(OCC(=O)O)ccc2c(=O)c1Oc1ccccc1 | 5.4 | -1.3 | 1.1 | -7.4 | nt | nt
Cn1nc(C(=O)N2CCOCC2)c2ccccc2c1=O | -1.4 | -0.2 | -0.1 | -4.5 | nt | nt
CCOC(=O)C1=C(C)NC(=O)C(C#N)C1c1ccncc1 (centres undefined) | 9.8* | 0.4 | -1.4 | -7.4 | -3.2 | -1.7
CC(=O)Nc1ccc2oc(-c3ccccc3)nc2c1 | 2.6 | 5.0 | 5.0 | -3.9 | nt | nt
CCOC(=O)N/C(N)=N/c1nc2ccccc2s1 | 9.9* | -0.1 | 3.6 | -0.4 | 8.4* | 13.5*
CCCNC(=O)c1noc2c1CCc1cc(OC)ccc1-2 | 5.0 | 0.6 | 3.1 | 1.5 | nt | nt
Cc1ccc(CSc2nnc(-c3ccncc3)n2N)cc1 | 8.8* | 1.1 | 1.6 | -5.5 | -0.9 | 0.2
